Activity calls are given as the source filed them. Rule for the calls: active = hit-call score of the fitted dose curve at least 0.9, where 1 is the maximum; inactive = score below 0.9. Peptide text beside a SMILES is read from it.
Tested on: not listed separately
Test: ATG_CRE_CIS: Attagene CIS-FACTORIAL HepG2 Assay for human cAMP Responsive Element (CRE) binding protein 3 (AID 2282926)
Conditions: HepG2 CRE cis-reporter, Attagene multiplexed mRNA; actives raise or lower the signal
Procedure, shortened: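 Multiplexed transcription-unit reporters transfected into HepG2; 24 h dosing; RT-PCR/capillary electrophoresis fluorescence read-out; bidirectional fit vs DMSO.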
In the case of `CN1CCN(C)CC1`, the outcome is reported as “inactive”.
For `CC(C)OC(=O)c1ccccc1`, the outcome was “inactive”.
For `COC(=O)[C@H](Cc1ccccc1)NC(=O)[C@@H](N)CC(=O)O` (H-Asp-Phe-OMe), the outcome was “inactive”.
With `C=CCCCCCCCCC=O` the outcome was “inactive”.
In the case of `c1ccc(-c2nc3ccccc3[nH]2)cc1`, the outcome is reported as “inactive”.
For `CC(=O)/C=C/C1C(C)=CCCC1(C)C` (stereo not drawn), the outcome was “inactive”.
In the case of `C=C(C)C1CC=C(C)CC1` (stereo not drawn), the outcome is reported as “inactive”.
In the case of `CCCCCCCCC(CO)CCCCCC` (stereo not drawn), the AC50 is reported as 100 µM (active).
In the case of `O=C(O)c1ccc2c(c1)C(=O)OC2=O`, the outcome is reported as “inactive”.
For `CC(C)(c1ccccc1)c1ccc(Nc2ccc(C(C)(C)c3ccccc3)cc2)cc1`, the outcome was “inactive”.
With `CCCC(C)C(=O)OCC` (stereo not drawn) the outcome was “inactive”.
In the case of `NC(=O)Nc1ccccc1`, the outcome is reported as “inactive”.
With `CC1=CCC(C(C)C)C=C1` (stereo not drawn) the outcome was “inactive”.
For `CCN(CC)c1cccc(C)c1`, the outcome was “inactive”.
With `CC(=O)OC/C=C(/C)CCC=C(C)C` the outcome was “inactive”.
With `O=C(O)c1cc(O)c2ccccc2c1O` the outcome was “inactive”.

Target: CCAAT/enhancer-binding protein beta (Homo sapiens) (UniProt P17676)
Sequence (P17676 whole entry, looked up): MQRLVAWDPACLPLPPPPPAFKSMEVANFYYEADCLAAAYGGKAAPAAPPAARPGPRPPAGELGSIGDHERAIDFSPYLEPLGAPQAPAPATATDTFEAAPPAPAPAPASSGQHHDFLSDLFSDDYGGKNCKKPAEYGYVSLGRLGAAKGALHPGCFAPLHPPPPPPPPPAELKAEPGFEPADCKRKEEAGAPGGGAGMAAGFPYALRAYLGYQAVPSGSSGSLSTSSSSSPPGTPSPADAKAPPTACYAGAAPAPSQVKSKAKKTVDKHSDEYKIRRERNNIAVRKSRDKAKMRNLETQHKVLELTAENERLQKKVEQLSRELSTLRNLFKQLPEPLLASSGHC
Test: ATG_C_EBP_CIS: Attagene CIS-FACTORIAL HepG2 Assay for human CCAAT/Enhancer Binding Protein (C/EBP) beta (AID 2282927)
Conditions: HepG2 Attagene cis-factorial transcription factor reporter; actives raise or lower the signal
Procedure, shortened: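 Endogenous transcription factor activity in human liver HepG2 cells is inferred from induction of a CEBPB-linked reporter mRNA. Exposure lasts 24 h; activity is fitted in both directions relative to DMSO.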
For `O=S(=O)(O)c1ccc(N=Nc2c(O)ccc3ccccc23)cc1`, the outcome was “inactive”.
With `CC1(C)[C@@H]2CC[C@@]1(C)C(=O)C2` the outcome was “inactive”.
For `Cc1ccc(C)c(OCCCC(C)(C)C(=O)O)c1`, the outcome was “inactive”.
In the case of `COc1ccc(C(=O)/C(Br)=C\C(=O)O)cc1`, the AC50 is reported as 129 µM (active).
For `C/C=C/C=C/CCCCCCCO`, the outcome was “inactive”.
In the case of `CCCCCCCCCCCC(C)=O`, the outcome is reported as “inactive”.
With `CC(=O)OCC=C(C)C` the outcome was “inactive”.
For `CCCC=C(C=O)CC`, the outcome was “inactive”.
In the case of `CCc1cccc(C)c1N`, the outcome is reported as “inactive”.
In the case of `CCCCCCCCCCCCC`, the outcome is reported as “inactive”.
For `COCC(=O)O`, the outcome was “inactive”.
With `CCC1COC(=O)O1` (stereo not drawn) the outcome was “inactive”.
With `CCCC1CCCC(=O)O1` (stereo not drawn) the outcome was “inactive”.
With `C[Si](C)(C)N[Si](C)(C)C` the outcome was “inactive”.
For `CCCC(CC)c1ccccc1` (stereo not drawn), the outcome was “inactive”.
With `CC(=O)OC1CCCCC1` the outcome was “inactive”.
With `CCCCCC(=O)OCC` the outcome was “inactive”.
For `CC1CC(=O)CC(C)(C)C1` (stereo not drawn), the outcome was “inactive”.
With `CC(C)(C)NC(=O)[C@H]1CC[C@H]2[C@@H]3CC[C@H]4NC(=O)C=C[C@]4(C)[C@H]3CC[C@]12C` the outcome was “inactive”.
With `CCC1(C)C(=O)N(Cl)C(=O)N1Cl` (stereo not drawn) the AC50 was 38.9 µM (active).
For `CC/C=C\CCOC(=O)c1ccccc1O`, the outcome was “inactive”.
For `CN1CCN(C)CC1`, the outcome was “inactive”.
With `CC(C)OC(=O)c1ccccc1` the outcome was “inactive”.
For `COC(=O)[C@H](Cc1ccccc1)NC(=O)[C@@H](N)CC(=O)O` (H-Asp-Phe-OMe), the outcome was “inactive”.
In the case of `C=CCCCCCCCCC=O`, the outcome is reported as “inactive”.
For `c1ccc(-c2nc3ccccc3[nH]2)cc1`, the outcome was “inactive”.
In the case of `CC(=O)/C=C/C1C(C)=CCCC1(C)C` (stereo not drawn), the outcome is reported as “inactive”.
With `C=C(C)C1CC=C(C)CC1` (stereo not drawn) the outcome was “inactive”.
In the case of `CCCCCCCCC(CO)CCCCCC` (stereo not drawn), the outcome is reported as “inactive”.
With `O=C(O)c1ccc2c(c1)C(=O)OC2=O` the outcome was “inactive”.
In the case of `CC(C)(c1ccccc1)c1ccc(Nc2ccc(C(C)(C)c3ccccc3)cc2)cc1`, the outcome is reported as “inactive”.
With `CCCC(C)C(=O)OCC` (stereo not drawn) the outcome was “inactive”.
In the case of `NC(=O)Nc1ccccc1`, the outcome is reported as “inactive”.
In the case of `CC1=CCC(C(C)C)C=C1` (stereo not drawn), the outcome is reported as “inactive”.
With `CCN(CC)c1cccc(C)c1` the outcome was “inactive”.
In the case of `CC(=O)OC/C=C(/C)CCC=C(C)C`, the outcome is reported as “inactive”.
With `O=C(O)c1cc(O)c2ccccc2c1O` the AC50 was 5.04 µM (active).

Source: PubChem BioAssay (EPA / NIEHS)
